Shown is part of a subset that was picked to be rich in hits.
Pf Dd2 inh: qHTS Primary assay for Inhibitors of Plasmodium falciparum Dd2 growth in vitro; P. falciparum Dd2 growth, SYBR Green, 72 h; Potency, µM (titrated, usually from 28.9 µM), hits mostly inhibitors; actives 4.3% (n = 120,000); active = well fitted inhibition curve with a large enough effect; note: nearly all actives have a fitted effect of over 65% in size
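Readout: SYBR Green fluorescence, 485 nm excitation, 535 nm emission, after ~16 h lysis at 37C. Before that, Dd2-infected red cells (2.5% hematocrit) grew 72 h with compound, 29 uM top final concentration.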
Of the large screens only hits and unclear results are named; the others gave an inactive call.

CC(C)(C)CC(=O)N1CCCC(C(=O)Nc2cccc(-c3ccc(F)cc3)c2)C1 (centres undefined)	none
O=C(COc1ccccc1)NCc1ccc2c(c1)CCN2C(=O)c1ccc(Cl)cc1	none
OCC1CN(Cc2ccc(Cl)cc2)CC12CCNCC2 (centres undefined)	none
COC1CN(c2cccc(F)c2)C12CCN(C(=O)C1CCC1)CC2 (centres undefined)	none
Cc1cccc(-n2nc(-c3c(C)nc4scc(CC(=O)N5CCCC5)n4c3=O)cc2C)c1	none
O=C(N1CCC(C(=O)N2CCc3ccccc32)CC1)N1CC2CC(C1)[C@H]1CCCC(=O)N1C2 (some centres undefined)	none
O=C(c1cccnc1)N1CCCC(c2noc(COc3ccccc3F)n2)C1 (centres undefined)	none
Cc1nn(-c2ccc(C(C)C)cc2)c(C)c1[C@@H]1C=C[C@@H](NC(=O)COCC(=O)O)C1	none
CCNc1ccc(-c2nc(-c3ccccn3)no2)cc1[N+](=O)[O-]	none
CN1CCCCCCN(C(=O)NCCc2ccccc2)[C@H]2CCC[C@H]2C1=O	none
Cc1cccc(NC(=O)Cn2c(-c3ccc(F)cc3)nc(C)c(CCO)c2=O)c1C	none
CCC1(N2CCN(C(=O)c3ccccc3OC(F)(F)F)CC2)CCN(S(C)(=O)=O)C1 (centres undefined)	none
Fc1ccc(-c2ccc3ncc(Nc4ccccn4)n3n2)cc1	Pf Dd2 inh 5.62µM
Cc1[nH]cnc1CN1CCCC(C(=O)Nc2ccc(-c3cccc(F)c3)cc2)C1 (centres undefined)	Pf Dd2 inh 10µM
O=C(CC1CCCC1)N1[C@H]2CC[C@@H]1c1cnc(-c3ccccc3)nc1C2	Pf Dd2 inh 13µM
CN(C)C[C@@H]1CN(C2CCOCC2)C[C@H]1NC(=O)C1CC1	none
CCOC(=O)N1CCC(NC(=O)c2cnn(-c3ccc(C)cc3)c2C2CCN(C(=O)OC(C)(C)C)CC2)CC1	Pf Dd2 inh 11µM
COc1ccccc1CNC1(Cc2cc(C(C)(C)C)on2)COC1	none
O=C(C[C@@H]1O[C@H](CNC(=O)c2ccccc2)[C@@H](O)[C@H]1O)NC1CC1	none
O=C(Nc1ccccc1Oc1cccnc1)C1CCCN1C(=O)CC1CCCC1 (centres undefined)	none
O=C1COC[C@H]([C@H](O)c2ccc(NS(=O)(=O)c3ccc(F)cc3)cc2)N1	none
O=C(c1ccccc1)N1CCN2C(=O)N(C3CCOCC3)C[C@H]2C1	none
O=C(NCc1ccc2c(c1)OCO2)c1ccc2c(c1)N(Cc1ccc(F)cc1)C(=O)c1ccccc1S2=O (centres undefined)	none
CC(C)(C)CC(=O)NC[C@H]1OC[C@@H](NC2CCCC2)[C@@H]1O	none
COC1CN(c2cccc(F)c2)C12CCN(C(=O)c1ccncc1)CC2 (centres undefined)	none
O=S(=O)(NCC1(COc2ccc(C(F)(F)F)cn2)C[C@@H](O)[C@@H](O)C1)c1ccc(F)cc1 (some centres undefined)	none
CCOC1CCOC2(CCN(C(=O)c3ccco3)CC2)C1 (centres undefined)	none
CN(C)c1ccc(CN2CC[C@H](c3nnc(-c4ccco4)o3)C2)cc1	none
CN1C[C@H](O)C[C@H]1c1nnc2n1CCN(C(=O)c1cccs1)CC2	none
Fc1ccc(-c2ccc3ncc(Nc4ccc(Cl)cn4)n3n2)cc1	none
COc1ccccc1C(=O)N1[C@H]2CC[C@@H]1c1cnc(-c3ccccc3)nc1C2	none
COCCC1(NC(=O)C2CC2)CCN(S(C)(=O)=O)CC1	none
COc1cccc(CC(=O)N2CCCC(c3nc(CCOCC4CCCC4)no3)C2)c1 (centres undefined)	none
COc1ccc2c(c1)C1(CCN(C(=O)NC3CCCCC3)C1)C(=O)N2C (centres undefined)	none
CC(=O)N1CCC2(CC1)SCC(=O)N2c1ccc(F)cc1	none
C=CCNC(=O)C[C@@H]1CCN(C(=O)Nc2cccc(C(=O)OCC)c2)C[C@@H]1CC	none
COc1ccc(C(=O)N2CCC(c3n[nH]c(=O)n3Cc3ccc(F)cc3)CC2)cn1	none
CC(C)CCN1CCOc2cc([S+](=O)([O-])Nc3cccnc3)ccc2C1	none
CC(=O)N1CCCc2ccc(NS(=O)(=O)c3cccc(Cl)c3)cc21	none
COc1ccc(CCc2nc3nccc(-c4ccc(OC)c(OC)c4)n3n2)cc1OC	Pf Dd2 inh 12.6µM
COc1ccc(-c2ccnc3nc(CCc4ccc(OC)c(OC)c4)nn23)cc1	none
N#Cc1cc(CN2CCCC(C(=O)Nc3cccc(-c4ccc(F)cc4)c3)C2)c[nH]1 (centres undefined)	Pf Dd2 inh 10µM
CN1[C@@H](CCC(=O)N2CCCC2)CNC(=O)[C@@H]2[C@H]1CCN2Cc1nc2ccccc2n1C	none
CSc1cccc(NC(=O)NC[C@H]2C[C@@H]3CCN2C[C@@H]3CN(C)c2ccccc2)c1	Pf Dd2 inh 8.9µM
C[C@@H]1CN(C(=O)CC2CCCC2)C[C@@]1(O)C1CC1	none
O=C(C1CCCC1)N1CC2(CCN(CC3CCCCC3)C2)Cc2ccccc21 (centres undefined)	Pf Dd2 inh 11µM
COc1ccc(S(=O)(=O)Nc2ccc3c(c2)N(C(C)=O)CCC3)cc1F	Pf Dd2 inh 10µM
CN1CC2(CCCN(CC3CC3)C2)c2cc(C(=O)NCCc3ccccc3)ccc21 (centres undefined)	Pf Dd2 inh 3.2µM
COc1ccc2c(c1)C1(CCN(S(=O)(=O)c3ccc(Cl)cc3)C1)C(=O)N2C (centres undefined)	none
COc1ccc2c(c1)C1(CCN(S(=O)(=O)c3cccc(F)c3)C1)C(=O)N2 (centres undefined)	none
Cc1ccc(N2CC(NC(=O)c3cccc(CCC(C)(C)O)c3)CC2=O)cc1 (centres undefined)	none
O=C(Cn1cccc1-c1nc(-c2ccccc2)no1)N1CCN(c2ccccc2F)CC1	Pf Dd2 inh 7.94µM
CCN1Cc2nc(OC)c(CNC(=O)C3(C)CCCCO3)cc2C1=O (centres undefined)	none
COc1ccc(-c2cc3nc(C)c(CCC(=O)N4CCN(c5cccc(Cl)c5)CC4)c(C)n3n2)c(OC)c1	Pf Dd2 inh 10µM
CC(=O)NCC(=O)N1CCCC(C(=O)Nc2cccc(-c3ccc(F)cc3)c2)C1 (centres undefined)	none
O=C(NC[C@H]1COCc2nc3cccnc3n21)Nc1ccccc1	none
CCNC(=O)NC[C@H]1C[C@@H]2CCN1C[C@@H]2c1cc(-c2cccs2)nn1C	none
COc1ccc(NC(=O)Cn2cccc2-c2nc(-c3ccccc3)no2)cc1	Pf Dd2 inh 3.16µM
CNC(=O)Cn1nc(C(=O)N2CCCC(CO)(CC3CC3)C2)cc1C (centres undefined)	none
COCc1nnc2n1CCC(NC(=O)COc1ccc(Cl)cc1)CC2 (centres undefined)	none
COCCOC1CCOC2(CCN(C(=O)c3nccc4ccccc34)CC2)C1 (centres undefined)	none
C[C@@H](NCC1CCCC1)c1onc(-c2ccc(Cl)cc2)c1C(=O)O	none
CC1=C[C@@H](CN2CCN(c3ncccn3)CC2)[C@H](C(C)C)C[C@H]1Cc1nnc(Cc2c[nH]c3ccccc23)o1	Pf Dd2 inh 3.55µM
O=C(Cn1cccc1-c1nc(-c2ccc(F)cc2)no1)Nc1ccc(F)c(F)c1	none
O=C(Cc1ccccc1)N1[C@H]2CC[C@@H]1c1cnc(-c3ccccc3)nc1C2	none
COCCOC1CCOC2(CCN(C(=O)c3n[nH]c4ccccc34)CC2)C1 (centres undefined)	none
CN(C)c1ccc(CN2CCn3c(nnc3-c3ccc(Cl)cc3)C2)cc1	none
COc1cccc(C(=O)NCC2Cn3cccc3C(=O)N2CC(C)C)c1 (centres undefined)	none
O=C([C@@H]1C[C@H](F)CN1S(=O)(=O)c1ccc(F)cc1)N1CCc2ccccc2C1	none
COCCN1C(=O)[C@@H]2C[C@@H](CN2C(=O)C2CCOCC2)Oc2ccccc21	none
O=C(c1ccccc1F)N1CCC2(CC1)CCN(CCc1ccccc1)c1ccccc1O2	none

High-throughput results: PubChem BioAssay, National Center for Advancing Translational Sciences (NCATS)
